uPA generation: cell surface uPA generation inhibition. Potency, µM (titrated, usually from 38.3 µM), for the others: at the top dose activity change, negative = inhibition, actives largely listed as inhibitors. cell surface uPA generation assay, qHTS. 330,000 compounds, 0.31% hits; active = well fitted inhibition curve with a large enough effect; inconclusive = small, poorly fitted or top-dose-only effect; inactive = no such curve, though single readings can be large or run the other way; tested in mouse RAW 264.7 cells; also: potency is read from the fitted curve at half-maximal effect; nearly all actives have a fitted effect of over 55% in size
IL1B secr inh: blocks inflammasome-driven IL-1 beta release. activity change, % at 57.5 µM. AID 743279. 360,000 compounds, 4.7% hits. THP-1 LPS/ATP IL-1B secretion, AlphaLISA, 16 h; active compounds read low; in the data active = activity change below about -50%; inconclusive = mostly about -30% to -49%
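THP-1 cells pretreated 1 hr with compounds (up to 57.5 uM final), then stimulated with LPS (250 ng/mL final) plus ATP (1.25 mM final); secreted IL-1B measured by AlphaLISA after 16 hr, decreased signal indicating inhibition.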
HT1080 IDH1KD tx: kills HT-1080 cells with IDH1 knockdown; HT-1080 IDH1 knockdown viability, ATP luminescence, 48 h; Potency, µM (highest dose often 46.1 µM), without a hit: top-dose activity, negative = toxicity, actives largely listed as cytotoxic; 360,000 compounds, 2% hits; AID 686971;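 also: potency is read from the fitted curve at half-maximal effect; 0% = DMSO wells and -100% = cell-free medium wells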
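Knockdown cells (IDH1KD HT-1080) received compounds 2 h after plating at 750 cells/well and were kept 48 h at 37 °C in 5% FBS RPMI. A CellTiter-Glo luminescence read gave % activity for curve fitting.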
HT1080-NT tox: kills 2HG-producing HT-1080-NT fibrosarcoma cells | AID 686970 | HT-1080-NT fibrosarcoma viability, CellTiter-Glo ATP luminescence, 48 h | 360,000 compounds, 1.6% hits | Potency, µM (top dose mostly 46.1 µM), inactives show at the top dose activity, negative = less viability, most hits filed as cytotoxic;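 also: NT is the 2HG producing partner of a matched IDH1 knockdown line; potency is read from the fitted curve at half-maximal effect; 0% = DMSO-treated cells and -100% = media-only wells without cells; nearly all actives have a fitted effect of over 55% in size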
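HT-1080-NT fibrosarcoma cells (2HG-overproducing), 750 cells/well in RPMI with 5% FBS, dosed after 2 h and incubated 48 h at 37C. CellTiter-Glo luminescence normalized to DMSO and no-cell wells; concentration-response curves fitted and classed.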
TDP1 cell CPT: growth inhibition of DT40 Tdp1-/-;hTDP1 cells with camptothecin (screen for TDP1 inhibitors); Potency, µM (highest dose often 46.2 µM), for inactives: at the highest dose activity change, negative = growth inhibition, actives largely listed as inhibitors; chicken DT40 Tdp1-/-;hTDP1 cells + 20 nM CPT, ATP luminescence, 48 h; 420,000 compounds, 12% hits; also: potency is read from the fitted curve at half-maximal effect; nearly all actives have a fitted effect of over 55% in size
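Chicken DT40 Tdp1-/- cells complemented with human TDP1, 400 cells/well, exposed to compounds plus 20 nM camptothecin for at least 48 h at 37 C; viability read as ATP content by CellTiter-Glo luminescence.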
TDP1 cell noCPT: qHTS for Inhibitors of human tyrosyl-DNA phosphodiesterase 1 (TDP1): qHTS in cells in absence of CPT; DT40 Tdp1-/- hTDP1 cells, no CPT, ATP luminescence, 48 h; Potency, µM (highest dose often 46.2 µM), for inactives: at the top dose activity change, negative = growth inhibition, actives largely listed as inhibitors; 420,000 compounds, 15% hits; also: potency is read from the fitted curve at half-maximal effect; nearly all actives have a fitted effect of over 55% in size
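Growth kinetics read by CellTiter-Glo luminescence after ≥48 hr at 37 °C. Cells: DT40 Tdp1-/- stably carrying human TDP1, 400 per well, compound exposure in the absence of CPT (DMSO vehicle).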
* = called active by the depositor; ? = inconclusive; / = not tested or not shown; [ ] = remark or other dose. Compounds with a hit are over-represented: about 19% of the library has one in this group of screens. Unless noted, calls follow the shape of the dose curve; as a rule, active = well fitted curve in the direction sought with a large enough effect; inconclusive = small, poorly fitted or top-dose-only effect, or another doubt; inactive = no such curve, though single readings can be large; an effect the other way counts as inactive or inconclusive. Unless noted, % is scaled to controls: 0 for no effect and ±100 for the full control effect.

SMILES | uPA generation | IL1B secr inh | HT1080 IDH1KD tx | HT1080-NT tox | TDP1 cell CPT | TDP1 cell noCPT
C=CCn1c(=O)[nH]c2cc(C(=O)N3CC=C(c4ccccc4)CC3)ccc2c1=O | 0.2% | -13.2 | -10.2% | -1.9% | ? | 25.9µM*
OC[C@@H]1CN(Cc2cccc(C(F)(F)F)c2)C[C@H](n2cnc3c(NC4CC4)ncnc32)O1 | / | 6.8 | 18.5% | 2.2% | ? | ?
C=CCc1cc(/C=N/n2cnnc2)cc(OCC)c1O | -0.4% | 4.3 | 6.4% | 6.3% | 2.8% | ?
C[C@@H]1CN([C@H](C)CO)C(=O)c2cc(C#CC3CCCCC3)cnc2O[C@H]1CN(C)Cc1cccnc1 | / | -12.9 | -0.7% | -17.1% | ? | ?
O=C(Cc1ccc(Cl)cc1)Nc1ccccc1N1CCOCC1 | 2.9% | 10.9 | 1.8% | 1.3% | ? | 16.4µM*
O=C(Cc1ccc(Cl)cc1)NO | / | / | 7.5% | -5.8% | ? | ?
CCC1(C)N=C(c2ccc3c(c2)OCO3)CC(c2ccccc2O)N1 (stereo not drawn) | -16.1% | 2.8 | ? | ? | 13µM* | 13µM*
CCCC(=O)Nc1ccc2nc(C)n(Cc3ccccc3Cl)c(=O)c2c1 | -4.4% | -13.1 | -9.4% | -5.9% | -14.2% | -13.9%
COc1ccc(C(=O)Nc2cc([N+](=O)[O-])ccc2N2CCCC2)cc1 | 8.9% | 0.8 | -3.1% | -4.7% | 6.8% | -12.9%
C=CC(=O)NN(C)c1ncc(C(F)(F)F)cc1Cl | 3.55µM* | ? | ? | ? | ? | ?
Cc1nn(C)c2ncc(C(=O)c3ccccc3O)cc12 | -1.8% | 42.2 | -4.7% | -9.5% | ? | ?
CCOC(=O)c1nnn(CC(=O)N2N=C(c3cccc4ccccc34)CC2c2ccccc2)c1C(=O)OCC (stereo not drawn) | -3.0% | -25.8 | -2.7% | -5.3% | ? | 20.6µM*
COc1ccc(NC(=O)C(C)n2nc(-c3ccc(C)c(C)c3)ccc2=O)cc1OC (stereo not drawn) | / | / | / | / | 23.1µM* | 16.4µM*
OC(c1cc(F)cc(Cl)c1)c1ncc(-c2ccc(Cl)cc2)[nH]1 (stereo not drawn) | / | -12.2 | ? | ? | 18.4µM* | ?
CCOC(=O)C1(CC2CC2)CCN(C(=O)c2cc(C)nc3ccc(CC)cc23)CC1 | -1.4% | -4.9 | -18.4% | -4.6% | 20.6µM* | 18.4µM*
CCOC(=O)c1cc(-c2ccccc2)n(-c2cccc(C(=O)Nc3cccc(C)c3)c2)c1C | / | / | / | / | ? | 23.1µM*
COc1ccc(Cl)cc1NC(=O)CN1CCCCCC1 | -2.6% | 0.0 | -3.3% | -2.3% | -5.4% | -18.5%
Cc1cccc(N2CCN(S(=O)(=O)c3ccc4c(c3)C(C)(C)C(=O)N4C)CC2)c1C | 1.7% | 22.7 | -3.7% | -5.5% | ? | ?
Cn1c(=O)c2[nH]c(N3CCCCC3)nc2n(C)c1=O | -1.0% | 28.6 | 1.0% | 3.7% | 20.6µM* | 1.0%
CCN(C(=O)COC(=O)/C=C/c1cccc([N+](=O)[O-])c1)c1ccccc1 | 4.5% | 0.0 | 8.2% | 11.7% | -17.6% | -29.8%
O=C1NCC(c2ccccc2)C1C(=O)N/N=C\c1ccc(-c2cccc(Cl)c2Cl)o1 (stereo not drawn) | -1.6% | -17.4 | ? | ? | -14.3% | ?
Cc1ccc(C(C#N)c2ccc3c(C(F)(F)F)cc(C(F)(F)F)nc3n2)cc1 (stereo not drawn) | 1.5% | ? | 3.5% | 12.0% | 25.9µM* | 18.4µM*
CCOC(=O)c1ccc(S(=O)(=O)N2CCN(C3CC(=O)N(c4ccccc4C(F)(F)F)C3=O)CC2)cc1 (stereo not drawn) | -15.6% | 14.8 | 7.4% | 3.3% | -12.1% | -14.1%
O=C(c1cc2c(ccc3ccccc32)oc1=O)N1CCCC1 | 4.0% | -51.8* | 8.4% | 8.4% | 4.4% | -2.8%
Cn1c(COc2ccccc2Br)nc2ccccc21 | ? | 3.2 | 6.8% | 11.0% | ? | ?
SMILES | uPA generation | IL1B secr inh | HT1080 IDH1KD tx | HT1080-NT tox | TDP1 cell CPT | TDP1 cell noCPT
COc1ccccc1C(=O)Nc1ccc2c(c1)CCCN2C(=O)c1ccccc1 | -2.3% | -5.0 | 14.6µM* | 18.4µM* | 16.4µM* | 13µM*
Cc1cnc(CN2CCc3c([nH]c4ccccc34)C2C2CCCCC2)[nH]1 (stereo not drawn) | -7.6% | -78.5* | ? | -13.9% | ? | ?
CCCCCCCCCCCCCCCC(=O)N[C@H](CN1CCOCC1)[C@H](O)c1ccccc1 | / | / | / | / | -19.3%[4.12 µM] | -14.4%[4.12 µM]
COc1ccc(OC)c(/C=N/NC(=O)C(=O)N2CCCC2)c1 | -10.2% | 59.6 | -6.2% | -8.0% | ? | ?
N#Cc1c(NC(=O)C2CCCO2)sc2c1CCCCCC2 (stereo not drawn) | -0.5% | -2.2 | 11.1% | 4.6% | -4.0% | -22.7%
CCCCCCC(=O)N=Nc1c(O)[nH]c2ccc([N+](=O)[O-])cc12 | 0.9% | 34.4 | 15.2% | 4.8% | ? | ?
O=C1C[C@H](c2ccccc2)Oc2cc(O)cc(O)c21 | / | / | / | / | 13.8% | -19.5%

Source: PubChem BioAssay
